# Source: PubChem BioAssay (Broad Institute)
# The list is a sample of the results.
# aSyn 5UTR act – Activators working through SNCA 5'UTR binding (MLPCN) | hit rate 7.1% among 300,000 | activity score, % (tested at 7.5 µM), hits read low | alpha-synuclein 5'UTR reporter, activators screen | AID 1814; in the data active means activity score below about -60%
# A number is an active result; i = inactive.
SMILES,aSyn 5UTR act
Cc1cc(C)c2c(CCl)cc(=O)oc2c1,i
N#Cc1ccccc1NC(=O)c1ccc(-c2ccccc2Cl)o1,-128
CC(C)(C)C(=O)N1CCN(c2nc3ccc(Br)cc3s2)CC1,-163.9
CN(C)c1ccc(N=Nc2cccc3ccoc23)cc1,-136
COc1ccc(/C=C2\SC(=N)N(c3nccs3)C2=O)cc1OC,i
O=C(CCc1ccccc1)Nc1cc2c(cc1Cl)OCCO2,-134.7
O=C1c2ccccc2C(=O)c2cc(NC(=O)C3CC3)ccc21,-160.9
Cc1cccc(NC(=O)c2onc3c2CCCC3)c1C,-162
Cn1ccnc1SCC(=O)N1CCc2ccccc21,-69
Cn1c(=O)c(C(=O)Nc2ncccc2O)c(O)c2ccccc21,-147
CCc1ccc(-c2nnn(CCC(=O)OC)n2)cc1,i
CC(CNC(=O)c1ccccc1Cl)c1ccccc1 (stereo not given),-111
COC(=O)c1ccc(NC(=S)Nc2ccccn2)cc1,-171
O=[N+]([O-])c1ccc(NCc2ccc(Cl)cc2)nc1,-105
O=[N+]([O-])c1ccc(N/N=C/c2ccccc2)c(F)c1,-150.7
O=C(Nc1ccc(Nc2ccccc2)cc1)c1ccccc1F,-174
CCCN(CCC)CCCNC(=O)c1cc2c(=O)n(CC)c3ccccc3c2s1,-300
CC(C)NC(=O)c1cc(-c2ccco2)on1,-139.4
CCN(C(=O)COC(=O)/C=C/c1cnc2ccccc2n1)c1ccccc1,-64.7
CC(C)c1ccc(-c2cc(C(=O)N3N=C(C(F)F)CC3(O)C(F)F)c3ccccc3n2)cc1 (stereo not given),-166
CC(=O)Nc1ccc(N=C(C2=C(O)c3ccccc3C2=O)c2ccccc2)cc1,-64
O=C(N/N=C1/CC2C=CCC12)c1cccs1 (stereo not given),-75.1
O=C(COc1ccccc1CNCc1ccccc1)Nc1ccccc1,-91
N/C(=N\OC(=O)c1ccc2ccccc2c1)c1ccccn1,i
Cc1c(C)c2ccc(OCC(=O)Nc3ccccn3)c(C)c2oc1=O,i
SMILES,aSyn 5UTR act
N/C(=N\OC(=O)c1ccc(Cl)cc1Cl)c1ccccn1,i
Cc1nn(C)c(C)c1CNC(=O)Nc1ccc2c(c1)OCO2,-72.1
Cc1nc(NC(=O)c2ccccc2)sc1-c1csc(Nc2ccc(C(=O)O)cc2)n1,-73
CCCS/C(N)=N/N=C/c1cc(C)ccc1O,-138
CC(=O)Nc1ccc(/C=N/Nc2nc3ccccc3[nH]2)cc1,-101.2
COc1ccc(-c2ccc3ccccc3n2)cc1OC,-171
O=C(Nc1ccc(F)cc1)c1nsc(Cl)c1Cl,-178
CCOc1cc(/C=C(/C#N)C(=O)Nc2ccc(O)cc2)cc(Br)c1O,i
Cc1cc(C)n2cc(-c3ccc(Cl)cc3)c(C(=O)O)c2n1,-99
Cc1ccnc(NC(=O)C2CC(=O)N(Cc3ccccc3)C2)c1 (stereo not given),-112
COc1cccc(C(=O)Nc2ccc(-c3nnc(-c4ccco4)o3)cc2)c1,-127
CC(C)(C)c1ccc(S(=O)(=O)CCc2ccccn2)cc1,-95.9
COc1ccc(-c2cn3c(n2)CCC3)cc1,-91
COCCN=c1scc(-c2cccs2)n1/N=C/c1ccc(O)c(O)c1O,i
Cc1ccc(C(=O)CC(c2cccs2)S(=O)(=O)c2ccc(C)cc2)cc1 (stereo not given),-118
N#Cc1c(-c2ccc(Cl)cc2)ccn2nc(C3CCCCC3)nc12,-164.1
O=C(NCCCN1CCOCC1)C(=O)N/N=C/c1c2ccccc2cc2ccccc12,i
Cc1cc(Cl)ccc1OCc1cn2cccnc2n1,-124
COc1ccc2c(c1)Cc1sc(NC(=O)c3ccco3)nc1-2,-265
O=C(OCC(=O)N1CCOCC1)c1cccc(F)c1,-87
COc1ccc(C(=O)Nc2nc3ccccc3c(=O)[nH]2)cc1,-126.6
O=C(N/N=C\c1c(O)ccc2ccccc12)c1ccc(Cn2cccn2)o1,i
CC1(C)Cc2c(c(N3CCOCC3)nc3snc(N)c23)CO1,-169.3
Fc1ccc(-c2nc(-c3cccs3)no2)cc1,-134.1
COc1cccc(-c2nnc(-c3ccccc3[N+](=O)[O-])o2)c1,-136
SMILES,aSyn 5UTR act
Cc1cccc(NC(=O)CCNC(=O)c2ccc(Br)cc2)c1,-92.6
O=C(Nc1ccc(Cl)cc1)NC1CCCCC1,-175
O=C(Cc1csc(NC(=O)Nc2ccc(Cl)cc2)n1)NC1CCCC1,-91
O=[N+]([O-])c1cc(Cl)cc(/C=N/Nc2nc3ccccc3s2)c1O,-78
Cc1cc(C)nc(Nc2ccc(C)c([N+](=O)[O-])c2)n1,-99
CCOC(=O)COn1c(=O)c(-c2ccc(C)cc2)[n+]([O-])c2ccccc21,-135.9
O=C(/C=C/c1ccccc1)/C=C/c1ccccc1,-112
COc1cccc(/C=N/NC(=O)c2c(C)nc3ccc(Br)cn23)c1O,i
Nc1nc(F)nc2c1ncn2[C@@H]1O[C@H](CO)[C@@H](O)[C@H]1O,i
Cc1ccc(C(c2cc(Cl)c3cccnc3c2O)N2CCN(C)CC2)cc1 (stereo not given),i
O=c1c2c(nc3c(-c4cccc(Br)c4)c[nH]n13)CCCC2,i
COC(=O)Nc1ccc(OCc2ccccc2)cc1,-111.5
CC1Cc2nc(SCC(=O)Nc3ccc4c(c3)OCO4)n(Cc3ccccc3)c(=O)c2S1 (stereo not given),-95
